# In PubChem BioAssay (NCI):
# About 79,000 compounds went through this panel and 15% of them were active in at least one assay; those are over-represented in the sample as a whole. Values without a mark were called inactive. Activity calls are given as the source filed them. Cut-off read from the data, not from the text of the source: active = growth inhibition above about 70%; inactive = the rest.
# Experiments:
# [1] = NCI Yeast Anticancer Drug Screen. Data for the rad50 strain (AID 155);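 note: 0% = growth of vehicle-only cultures of the same strain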; settings: S. cerevisiae rad50 strain growth inhibition; at 50.0 µM; hits give high values
# How it was run: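 DNA repair mutant yeast, compound exposure, growth read-out; inhibition is taken relative to vehicle.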
# [2] = NCI Yeast Anticancer Drug Screen. Data for the mec2-1 strain (AID 157); settings: S. cerevisiae mec2-1 strain, at 50.0 µM, hits give high values
# How it was run: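 Strain: mec2-1 (DNA repair/cell cycle alteration). Compound exposure, then growth measured; inhibition expressed relative to vehicle.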
# [3] = NCI Yeast Anticancer Drug Screen. Data for the sgs1 mgt1 strain (AID 161);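 note: 0% = growth of cultures given vehicle only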; settings: S. cerevisiae sgs1 mgt1 strain, at 50.0 µM, hits give high values
# How it was run: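 Test agents were incubated with a DNA-repair-mutant yeast strain. Growth was then read and compared against vehicle-treated controls.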
# [4] = NCI Yeast Anticancer Drug Screen. Data for the cln2 rad14 strain (AID 165);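 note: 0% = growth equal to vehicle treated cultures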; settings: S. cerevisiae cln2 rad14 strain, at 50.0 µM, hits give high values
# How it was run: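 Compounds are applied to the cln2 rad14 yeast strain, and growth is then compared with that of vehicle-treated cultures to give inhibition.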
# [5] = NCI Yeast Anticancer Drug Screen. Data for the bub3 strain (AID 167); settings: S. cerevisiae bub3 mutant strain, at 50.0 µM, hits give high values
# How it was run: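 In this screen, a yeast mutant lacking normal mitotic checkpoint function is challenged with compound. Relative growth versus vehicle gives the inhibition value.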
# [6] = NCI Yeast Anticancer Drug Screen. Data for the mlh1 rad18 strain (AID 175); settings: S. cerevisiae mlh1 rad18 strain growth inhibition; at 50.0 µM; hits give high values
# How it was run: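 Read-out is yeast growth inhibition, calculated against vehicle-only controls. The compound was applied to a strain engineered with DNA damage repair alterations.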
SMILES,growth inhibition [1],growth inhibition [2],growth inhibition [3],growth inhibition [4],growth inhibition [5],growth inhibition [6]
Oc1[nH]c2ccccc2c1N=NC(=S)Nc1ccccc1Cl,-8.2%,-2.3%,46.5%,36.2%,21.8%,26.2%
O=C1/C(=N\N(C(=O)c2ccccc2)c2ccccc2)c2cccc3cccc1c23,11.8%,49%,20.4%,12.2%,24.9%,35.9%
Cc1ccc(C(=O)c2c[nH]c(=O)[nH]c2=O)cc1,9.45%,-20.2%,-6.7%,-6.5%,-3.05%,-21.9%
COc1ccc(C(c2ccccc2)c2ccc(OC)cc2)cc1,-7.95%,-13%,-12.9%,-124%,37.7%,4.45%
Cc1cnc2c(C)ccc([N+](=O)[O-])c2c1NCCCN(C)C,34.2%,13.8%,12.7%,2.45%,16.9%,52%
CCCCCCCCCCC(CCCCCCCCCC)C1CCCC1,-12.3%,16.1%,0.7%,-14.6%,-12.8%,-12.9%
C=CCSC(C)=O,-3.4%,-0.05%,13.9%,7.6%,-7.8%,-6.8%
O=C(O)c1cccc(Sc2ccccc2)c1,-0.05%,9.25%,8.25%,-0.85%,-18.9%,16.6%
Cc1nc(Nc2ccccc2)c(C#N)c(=O)[nH]1,-19.6%,-16.4%,-15.6%,-10.1%,-2.95%,-7.05%
CC1(C)OC(C(F)(F)F)(C(F)(F)F)c2cc(C(C)(C)C)ccc2S1,-26.9%,-29.8%,-12.7%,-35.4%,-1%,-9.95%
COc1c(C)c(C)c(OC(C)=O)c(C)c1COC(C)=O,53.9%,23.8%,33.2%,25.6%,42.9%,64.7%
CN(C)c1ccc(/C=N/NC(=O)c2ccccc2NC(=O)c2ccc(Cl)cc2)c(Cl)c1,1.4%,0.45%,19.9%,-6.3%,-6.1%,0.5%
CC(Nc1ccc(Cl)c(Cl)c1)C1CCOC1=O (stereo unspecified),85.5% (active),97% (active),94.8% (active),80% (active),94.8% (active),95.5% (active)
COc1ccc2cc1Oc1ccc(cc1)CC1c3cc(c(OC)cc3CCN1C)Oc1c3c(cc4c1C(C2)N(C)CC4)OCO3 (stereo unspecified),1.6%,-14.3%,-15.7%,4.65%,1.1%,3.45%
O=C(CO)CC(=O)C(=O)Nc1ccccc1,-10.8%,-22.9%,1.5%,10.6%,-4.15%,-9.9%
O=C1C(/C=N\C(=S)NCc2ccccc2)=C(O)c2ccccc21,-31.9%,-30.2%,-27.1%,15.7%,-3.45%,-7.05%
CCOC(=O)NC(Nc1ccc(C(=O)OCC)cc1)(C(F)(F)F)C(F)(F)F,0.25%,3.25%,-15.2%,-16%,-13.2%,0.55%
CCc1cc(CSc2ccc(Cl)cc2)ccc1N,98.5% (active),99% (active),98.8% (active),97.2% (active),98% (active),98.2% (active)
N#CC(CC(=O)c1ccccc1)c1ccc(Cl)cc1 (stereo unspecified),1%,4.45%,-6.7%,-79.2%,41.4%,-13.7%
CSc1cnc(N)s1,14.6%,14.8%,3%,-13.1%,-2.45%,32.4%
[Cu+2].[NH-]C(Cc1ccc(O)cc1)C(=O)O.[NH-]C(Cc1ccc(O)cc1)C(=O)O (stereo unspecified),13.1%,1.55%,-12.6%,15.2%,1.65%,5%

SMILES,growth inhibition [1],growth inhibition [2],growth inhibition [3],growth inhibition [4],growth inhibition [5],growth inhibition [6]
CC(=O)c1ccc(O)c(CN(C2CCCCC2)C2CCCCC2)c1O,-2.9%,-10.3%,-36.1%,12.4%,-18%,4.5%
COC(CN1C=C(Sc2ccccc2)CC1)OC,49.2%,24.2%,32.3%,13%,27.5%,56.2%
COc1ccc(C2(C=O)NC(=O)NC2=O)cc1 (stereo unspecified),-2.25%,-22.9%,-13.5%,36%,-2.6%,9%
O=C(NC(c1ccccc1)C(Cl)(Cl)c1ccccc1)c1ccccc1 (stereo unspecified),21.8%,-7.5%,6.4%,-0.2%,22.9%,23.3%
CC(O)C(=O)N1CCCCC1 (stereo unspecified),13.7%,9.5%,-3.95%,-8.35%,10.6%,-23.1%
CC(C)CCC[C@@H](C)[C@H]1CC[C@H]2[C@@H]3CC[C@H]4C[C@H](N[C@@H]5CC[C@@]6(C)[C@@H](CC[C@@H]7[C@@H]6CC[C@]6(C)[C@@H]([C@H](C)CCCC(C)C)CC[C@@H]76)C5)CC[C@]4(C)[C@H]3CC[C@]12C,55.1%,19.2%,46.8%,-2.8%,15.3%,36.7%
O=C(NCCCNCCCCNCCCNC(=O)C(F)(F)F)C(F)(F)F,5.05%,-0.9%,6.6%,-8.45%,4.25%,3.3%
c1ccc2c(c1)ccc1cc3c(ccc4ccccc43)cc12,15.3%,-11.3%,7.9%,13.2%,34.6%,12.4%
Cc1ccc(C)c(N2C(=O)C(=O)C(c3nc4ccccc4s3)/C(=N/NC(=O)NN)C2=O)c1 (stereo unspecified),1.9%,14.1%,-5.75%,-2.55%,-2.1%,-16.9%
O=C1c2ccccc2CC12Cc1ccccc1C2,2.05%,-17.4%,-3.85%,-15.3%,-29.7%,0.15%
O=P(Nc1ccc(Cl)c(Cl)c1)(N1CCCCC1)N1CCCCC1,3.5%,-47.8%,-12.4%,-12.8%,2.45%,14.7%
O=C1CC(=O)N(C=C2C(=O)NC(=O)NC2=O)C(=S)N1,-11.9%,-2.15%,-18.6%,11.2%,4.6%,0.45%
O=c1c2cc([N+](=O)[O-])ccc2[nH]n1Cc1ccccc1Cl,-0.1%,12.3%,-3.8%,14.9%,6.6%,-4.45%
c1ccc2c(-c3c[nH]c4ccccc34)c[nH]c2c1,16.8%,-1.5%,-3.05%,-27.2%,-8.75%,15.3%
CC(C)COC1CN=NN1/C=C1\CCOC1=O (stereo unspecified),-4.2%,10.4%,14.3%,-6.65%,24.2%,-3%
CC1(C)OC2(C)CCC1C1C2N1C(=O)Nc1cccc(Cl)c1 (stereo unspecified),-4.05%,-13.8%,-2.25%,-2.45%,-7.9%,-18.5%
CCCCNS(=O)(=O)c1ccc(C)cc1,-24.6%,-26.4%,-23%,-42.7%,-22%,-21.3%
CCOC(=O)C1=C(C(=O)c2ccccc2)C(c2ccc([N+](=O)[O-])cc2)C(C(=O)c2ccccc2)=C(C(=O)OCC)N1,-6.5%,1.6%,-4%,14.2%,-10.9%,7.5%
COCCOC(=O)CCC(C)=O,20.8%,15.1%,6.45%,7.8%,-4.95%,10.7%
COc1cc(OC)c2[nH]c3c(c(=O)c2c1)C(=O)c1[nH]c2c(OC)cc(OC)cc2c(=O)c1C3=O,26.8%,4.55%,12.8%,17.4%,-3.55%,19.9%
